Measured values: PubChem BioAssay (NCI)
The panel holds about 79,000 compounds, 15% with a hit somewhere; the sample as a whole holds those more often. Unmarked numbers belong to inactive results. Activity calls are given as the source filed them. No stated cut-off is given here; in the data, active means growth inhibition above about 70%; inactive means the rest.

What was measured:
[1] = NCI Yeast Anticancer Drug Screen. Data for the rad50 strain (AID 155);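 further: 0% = growth of vehicle-only cultures of the same strain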; details: S. cerevisiae rad50 strain growth inhibition, active compounds read high
Procedure, shortened: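 Genetically altered yeast (DNA repair pathway); compound treatment; growth inhibition vs vehicle ctrl.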

[2] = NCI Yeast Anticancer Drug Screen. Data for the mec2-1 strain (AID 157); details: S. cerevisiae mec2-1 strain, active compounds read high
Procedure, shortened: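 Readout is yeast growth inhibition, normalised to vehicle-treated controls, in the mec2-1 strain exposed to compound.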

[3] = NCI Yeast Anticancer Drug Screen. Data for the sgs1 mgt1 strain (AID 161);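 further: 0% = growth of cultures given vehicle only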; details: S. cerevisiae sgs1 mgt1 strain, active compounds read high
Procedure, shortened: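 Yeast cells carrying a defined DNA-repair defect were exposed to test compounds. Growth inhibition was measured relative to vehicle-treated controls.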

[4] = NCI Yeast Anticancer Drug Screen. Data for the cln2 rad14 strain (AID 165);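 further: 0% = growth equal to vehicle treated cultures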; details: S. cerevisiae cln2 rad14 strain, active compounds read high
Procedure, shortened: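 Relative to vehicle controls, growth inhibition of compound-treated cln2 rad14 yeast was recorded.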

[5] = NCI Yeast Anticancer Drug Screen. Data for the bub3 strain (AID 167); details: S. cerevisiae bub3 mutant strain, active compounds read high
Procedure, shortened: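 Yeast carrying a defined mutation is treated with each compound, and growth is compared with that of vehicle-exposed cells to give inhibition.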

[6] = NCI Yeast Anticancer Drug Screen. Data for the mlh1 rad18 strain (AID 175); details: S. cerevisiae mlh1 rad18 strain growth inhibition, active compounds read high
Procedure, shortened: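 Test agents were incubated with a yeast strain of defined genotype (DNA damage repair defect). Inhibition of growth was derived by comparison with vehicle-exposed cultures.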

[7] = at 5.0 µM (retest, dose inferred, filed as 0.5)
[8] = at 50.0 µM (retest, dose inferred, filed as 5.0)

For `Cc1[nH]nc(C(=O)N/N=C/c2cccs2)c1N=NN(C)C`, the growth inhibition [1, 7] was 73% (active), the growth inhibition [1, 8] was 96% (active) and the growth inhibition ([1]; at 50.0 µM) was 97.2% (active). The growth inhibition [2, 7] was 15%, the growth inhibition [2, 8] was 98% (active) and the growth inhibition ([2]; at 50.0 µM) was 82.9% (active). The growth inhibition [3, 7] was 19%, the growth inhibition [3, 8] was 73% (active) and the growth inhibition ([3]; at 50.0 µM) was 97% (active). For the same molecule, the growth inhibition [4, 7] was -3%, the growth inhibition [4, 8] was 96% (active) and the growth inhibition ([4]; at 50.0 µM) was 99.3% (active). The growth inhibition [5, 7] was -1%, the growth inhibition [5, 8] was 95% (active) and the growth inhibition ([5]; at 50.0 µM) was 87.6% (active). The growth inhibition [6, 7] was 80% (active), the growth inhibition [6, 8] was 98% (active) and the growth inhibition ([6]; at 50.0 µM) was 99% (active).

With `CC(=O)c1nc2ccccc2n1C(C)C(=O)c1ccccc1` (configuration not stated) the growth inhibition [1, 7] was 39%, the growth inhibition [1, 8] was 37% and the growth inhibition ([1]; at 50.0 µM) was 16.9%. The growth inhibition [2, 7] was 23%, the growth inhibition [2, 8] was 34% and the growth inhibition ([2]; at 50.0 µM) was 21.6%. For the same molecule, the growth inhibition [3, 7] was 18%, the growth inhibition [3, 8] was 74% (active) and the growth inhibition ([3]; at 50.0 µM) was 68.4%. It also gave a growth inhibition [4, 7] of 33%, a growth inhibition [4, 8] of 24% and a growth inhibition ([4]; at 50.0 µM) of 6.15%. For the same molecule, the growth inhibition [5, 7] was -7%, the growth inhibition [5, 8] was 35% and the growth inhibition ([5]; at 50.0 µM) was 37.5%. For the same molecule, the growth inhibition [6, 7] was 18%, the growth inhibition [6, 8] was 30% and the growth inhibition ([6]; at 50.0 µM) was -1.7%.

For `CCCCCCCCCCCC1=NCC(C)N1` (configuration not stated), the growth inhibition [1, 7] was -39%, the growth inhibition [1, 8] was 26% and the growth inhibition ([1]; at 50.0 µM) was 71.9% (active). The growth inhibition [2, 7] was 2%, the growth inhibition [2, 8] was 27% and the growth inhibition ([2]; at 50.0 µM) was -2.95%. For the same molecule, the growth inhibition [3, 7] was -3%, the growth inhibition [3, 8] was 1% and the growth inhibition ([3]; at 50.0 µM) was 28.6%. It also gave a growth inhibition [4, 7] of -46%, a growth inhibition [4, 8] of -5% and a growth inhibition ([4]; at 50.0 µM) of 44.4%. It also gave a growth inhibition [5, 7] of 0%, a growth inhibition [5, 8] of 36% and a growth inhibition ([5]; at 50.0 µM) of 45%. It also gave a growth inhibition [6, 7] of -29%, a growth inhibition [6, 8] of 15% and a growth inhibition ([6]; at 50.0 µM) of 46%.

With `BrC1=CC(Br)=C2N=C(C(Br)(Br)Br)N=C3N=C(C(Br)(Br)Br)N=C1N32` the growth inhibition [1, 7] was 27%, the growth inhibition [1, 8] was 97% (active) and the growth inhibition ([1]; at 50.0 µM) was 99% (active). The growth inhibition [2, 7] was 15%, the growth inhibition [2, 8] was 98% (active) and the growth inhibition ([2]; at 50.0 µM) was 99.5% (active). The growth inhibition [3, 7] was 20%, the growth inhibition [3, 8] was 99% (active) and the growth inhibition ([3]; at 50.0 µM) was 99.8% (active). For the same molecule, the growth inhibition [4, 7] was 5%, the growth inhibition [4, 8] was 97% (active) and the growth inhibition ([4]; at 50.0 µM) was 98.2% (active). The growth inhibition [5, 7] was 0%, the growth inhibition [5, 8] was 97% (active) and the growth inhibition ([5]; at 50.0 µM) was 99.2% (active). For the same molecule, the growth inhibition [6, 7] was 30%, the growth inhibition [6, 8] was 97% (active) and the growth inhibition ([6]; at 50.0 µM) was 99% (active).

For `COC(=O)c1ccc(SCC(=O)c2ccc([N+](=O)[O-])o2)cc1`, the growth inhibition [1, 7] was 4%, the growth inhibition [1, 8] was 90% (active) and the growth inhibition ([1]; at 50.0 µM) was 97% (active). The growth inhibition [2, 7] was 4%, the growth inhibition [2, 8] was 98% (active) and the growth inhibition ([2]; at 50.0 µM) was 98% (active). The growth inhibition [3, 7] was 5%, the growth inhibition [3, 8] was 81% (active) and the growth inhibition ([3]; at 50.0 µM) was 79.3% (active). The growth inhibition [4, 7] was -4%, the growth inhibition [4, 8] was 96% (active) and the growth inhibition ([4]; at 50.0 µM) was 95.3% (active). The growth inhibition [5, 7] was -5%, the growth inhibition [5, 8] was 46% and the growth inhibition ([5]; at 50.0 µM) was 60.4%. The growth inhibition [6, 7] was 2%, the growth inhibition [6, 8] was 79% (active) and the growth inhibition ([6]; at 50.0 µM) was 98.5% (active).

In the case of `CCC[CH2][Sn]([CH2]CCC)([O]C(=O)c1ccc(C)c(N)c1)[O]C(=O)c1ccc(C)c(N)c1`, the growth inhibition [1, 7] is reported as 98% (active), the growth inhibition [1, 8] is reported as 98% (active) and the growth inhibition ([1]; at 50.0 µM) is reported as 91.7% (active). The growth inhibition [2, 7] was 92% (active), the growth inhibition [2, 8] was 92% (active) and the growth inhibition ([2]; at 50.0 µM) was 92% (active). For the same molecule, the growth inhibition [3, 7] was 96% (active), the growth inhibition [3, 8] was 96% (active) and the growth inhibition ([3]; at 50.0 µM) was 92.5% (active). The growth inhibition [4, 7] was 96% (active), the growth inhibition [4, 8] was 96% (active) and the growth inhibition ([4]; at 50.0 µM) was 91.3% (active). For the same molecule, the growth inhibition [5, 7] was 90% (active), the growth inhibition [5, 8] was 90% (active) and the growth inhibition ([5]; at 50.0 µM) was 89% (active). For the same molecule, the growth inhibition [6, 7] was 97% (active), the growth inhibition [6, 8] was 97% (active) and the growth inhibition ([6]; at 50.0 µM) was 87.5% (active).

In the case of `CCCC(=O)Oc1ccc(-c2ccccc2)cc1Br`, the growth inhibition [1, 7] is reported as 2%, the growth inhibition [1, 8] is reported as 83% (active) and the growth inhibition ([1]; at 50.0 µM) is reported as 96.5% (active). For the same molecule, the growth inhibition [2, 7] was 2%, the growth inhibition [2, 8] was 86% (active) and the growth inhibition ([2]; at 50.0 µM) was 91.5% (active). For the same molecule, the growth inhibition [3, 7] was 4%, the growth inhibition [3, 8] was 81% (active) and the growth inhibition ([3]; at 50.0 µM) was 94.5% (active). For the same molecule, the growth inhibition [4, 7] was 6%, the growth inhibition [4, 8] was 84% (active) and the growth inhibition ([4]; at 50.0 µM) was 86.7% (active). For the same molecule, the growth inhibition [5, 7] was 18%, the growth inhibition [5, 8] was 77% (active) and the growth inhibition ([5]; at 50.0 µM) was 91.1% (active). The growth inhibition [6, 7] was -1%, the growth inhibition [6, 8] was 73% (active) and the growth inhibition ([6]; at 50.0 µM) was 95.9% (active).

`C(=C/c1ccccc1)/C=N/Nc1ccccc1` showed a growth inhibition [1, 7] of -139%, a growth inhibition [1, 8] of -112% and a growth inhibition ([1]; at 50.0 µM) of -15.8%. For the same molecule, the growth inhibition [2, 7] was -52%, the growth inhibition [2, 8] was -50% and the growth inhibition ([2]; at 50.0 µM) was 9.7%. It also gave a growth inhibition [3, 7] of -53%, a growth inhibition [3, 8] of -52% and a growth inhibition ([3]; at 50.0 µM) of -23.8%. For the same molecule, the growth inhibition [4, 7] was -61%, the growth inhibition [4, 8] was -64% and the growth inhibition ([4]; at 50.0 µM) was -9%. For the same molecule, the growth inhibition [5, 7] was -72%, the growth inhibition [5, 8] was -59% and the growth inhibition ([5]; at 50.0 µM) was 36.5%. For the same molecule, the growth inhibition [6, 7] was -107%, the growth inhibition [6, 8] was -79% and the growth inhibition ([6]; at 50.0 µM) was 2.35%.

For `CCOC(=O)C(=Cc1ccccc1Br)C(=O)OCC`, the growth inhibition [1, 7] was 16%, the growth inhibition [1, 8] was 92% (active) and the growth inhibition ([1]; at 50.0 µM) was 78.5% (active). For the same molecule, the growth inhibition [2, 7] was 33%, the growth inhibition [2, 8] was 94% (active) and the growth inhibition ([2]; at 50.0 µM) was 92.5% (active). For the same molecule, the growth inhibition [3, 7] was 20%, the growth inhibition [3, 8] was -18% and the growth inhibition ([3]; at 50.0 µM) was 96.5% (active). The growth inhibition [4, 7] was 17%, the growth inhibition [4, 8] was 93% (active) and the growth inhibition ([4]; at 50.0 µM) was 67.8%. For the same molecule, the growth inhibition [5, 7] was 26%, the growth inhibition [5, 8] was 96% (active) and the growth inhibition ([5]; at 50.0 µM) was 95.7% (active). The growth inhibition [6, 7] was 14%, the growth inhibition [6, 8] was 97% (active) and the growth inhibition ([6]; at 50.0 µM) was 96.2% (active).
